Source: PubChem BioAssay
USP7 inh: inhibitors of human USP7 deubiquitinase; inhibition, % at 20 µM; purified USP7, Ub-rhodamine cleavage fluorescence; actives 0.3% (n = 47,000)
USP8 inh: inhibitors of human USP8 deubiquitinase | actives 4.2% (n = 47,000) | purified USP8, Ub-rhodamine cleavage fluorescence, 30 min | inhibition, % at 20 µM | Ubiquitin carboxyl-terminal hydrolase 8 (Homo sapiens), P40818 | AID 1645853, 2021
USP17 inh: inhibitors of human USP17 deubiquitinase; Ubiquitin carboxyl-terminal hydrolase 17-like protein 5 (Homo sapiens), A8MUK1; AID 1645855, 2021; purified USP17, Ub-rhodamine cleavage fluorescence, 3 h; actives 6.5% (n = 47,000); inhibition, % at 50 µM
USP30 block: inhibitors of human USP30 deubiquitinase; inhibition, % at 25 µM; purified USP30, Ub-rhodamine cleavage fluorescence; actives 5.3% (n = 47,000); AID 1645860, 2021; Ubiquitin carboxyl-terminal hydrolase 30 (Homo sapiens), Q70CQ3
USP28 inh: inhibitors of human USP28 deubiquitinase. inhibition, % at 25 µM. AID 1645857, 2021. Ubiquitin carboxyl-terminal hydrolase 28 (Homo sapiens), Q96RU2. purified USP28, Ub-rhodamine cleavage fluorescence, 30 min. actives 3% (n = 47,000)
USP10 inh: inhibitors of human USP10 deubiquitinase; Ubiquitin carboxyl-terminal hydrolase 10 (Homo sapiens), Q14694; purified USP10, Ub-rhodamine fluorescence, 60 min; inhibition, % at 20 µM; actives 1.1% (n = 47,000); AID 1645856, 2021
Target sequence (Q14694 whole entry, looked up): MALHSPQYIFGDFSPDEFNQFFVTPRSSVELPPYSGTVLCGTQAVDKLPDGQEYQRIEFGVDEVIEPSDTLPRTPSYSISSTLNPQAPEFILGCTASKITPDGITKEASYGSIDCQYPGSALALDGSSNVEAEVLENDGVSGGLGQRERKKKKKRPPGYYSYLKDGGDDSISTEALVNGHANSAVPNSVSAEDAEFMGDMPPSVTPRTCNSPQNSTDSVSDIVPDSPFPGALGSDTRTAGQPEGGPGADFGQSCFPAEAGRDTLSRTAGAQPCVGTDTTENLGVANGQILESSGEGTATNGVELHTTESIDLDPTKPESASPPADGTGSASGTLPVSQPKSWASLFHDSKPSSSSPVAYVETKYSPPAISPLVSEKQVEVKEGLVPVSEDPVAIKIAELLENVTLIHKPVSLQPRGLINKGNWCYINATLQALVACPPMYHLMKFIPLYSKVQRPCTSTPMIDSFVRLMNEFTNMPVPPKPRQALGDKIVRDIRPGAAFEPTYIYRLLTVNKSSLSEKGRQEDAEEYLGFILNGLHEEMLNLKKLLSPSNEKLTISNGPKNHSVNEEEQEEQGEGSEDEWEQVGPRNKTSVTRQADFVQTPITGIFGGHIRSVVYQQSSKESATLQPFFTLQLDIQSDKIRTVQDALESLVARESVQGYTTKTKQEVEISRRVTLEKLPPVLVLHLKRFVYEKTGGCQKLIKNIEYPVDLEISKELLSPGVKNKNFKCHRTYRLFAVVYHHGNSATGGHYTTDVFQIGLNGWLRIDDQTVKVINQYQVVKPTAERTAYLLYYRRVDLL
Of the large screens only hits and unclear results are named; the others gave an inactive call. Rows were chosen to be rich in hits. Some 13% of all compounds tested hit in one or more screens of this group. Cut-off read from the data, not from the text of the source: active = inhibition above about 30%; inactive = the rest.

CCOc1ccc(S(=O)(=O)Nc2ccc3c(c2)CC(=O)N3CC)cc1	none
Cc1c(-c2ccccc2)nn2c1NC(=O)CC2C(=O)Nc1ccc2c(c1)OCO2 (centres undefined)	USP17 inh 47.1
Cc1ccn(-c2ccc(C(=O)N3CCSCC3)cn2)n1	none
Cc1ccc(Cn2cc(-c3noc(C(=O)Nc4cc(F)ccc4F)n3)nn2)cc1	USP8 inh 89.9, USP10 inh 50.9
COc1ccc(NC(=O)c2[nH]nc3c2COc2ccccc2-3)c(OC)c1	USP8 inh 58.5, USP17 inh 76.6
N#Cc1ccc(Cl)cc1NC(=O)COC(=O)c1n[nH]c2ccccc12	USP8 inh 34
COc1ccc2c(c1)CCc1c-2n[nH]c1C(=O)Nc1ccccc1OC	USP17 inh 49.7
N#Cc1cccc(NC(=O)N2CCCn3c(nc4ccccc43)C2)c1	none
Cc1ccc(C)c(NC(=O)Cn2c(C)cc(-c3nnc(C)o3)c2C)c1	none
CC(=O)c1sc(NC(=O)c2ccccc2-c2ccc(C(F)(F)F)cc2)nc1C	USP17 inh 64, USP30 block 38
CN1CCc2nc(NC(=O)COc3ccc(C#N)cc3)sc2C1	USP17 inh 83.2, USP30 block 59.3, USP28 inh 33.3
Cc1ccc(N2CCCn3c2nc2c3c(=O)n(CCc3ccccc3)c(=O)n2C)cc1	USP30 block 31.1
CCCCC/C=C/c1c(O)cc(CC=C(C)C)c(O)c1C=O	none
Cc1sc(NC(=O)c2ccc3ccccc3n2)nc1-c1ccc(F)cc1	USP17 inh 35
COc1ccc(-c2nc(-c3ccc(OC)cc3)c(S(=O)(=O)CC(=O)Nc3ccc(F)cc3)[nH]2)cc1	USP30 block 30
O=C(NC1CCCC1)c1ccc(Cn2c(=O)c3ccccc3n(Cc3cccnc3)c2=O)cc1	none
O=C(c1ccnnc1)N1CCO[C@@H]2CC(COc3ccccn3)C[C@H]21 (some centres undefined)	none
O=C(Nc1ccc(Cn2cncn2)cc1)c1ccc2c(c1)OCO2	USP28 inh 45
COc1ccc(-c2nc3nc(C)c(Cc4ccccc4)c(=O)n3[nH]2)cc1	USP17 inh 74, USP30 block 51
Cc1ccc(CNC(=O)CCc2csc(NC(=O)c3ccc(=O)[nH]c3)n2)cc1	USP30 block 33
O=C(NCc1ccccc1)[C@H]1C[C@@H]2CN(S(=O)(=O)C3CC3)C[C@H]1O2	none
COCCN1CCCC12CCN(C(=O)c1ccccc1C)CC2	none
NC(=O)/C=C/c1ccccc1	none
Cc1ccc(Cn2nnc3c(=O)[nH]c(C4CCN(S(=O)(=O)c5ccc(S(=O)(=O)NC6CC6)cc5)CC4)nc32)cc1	USP30 block 42.6
COc1cccc(OC)c1C(=O)Nc1cccc(-c2ccc(N3CCCC3)nn2)c1	USP17 inh 36.2
CCOc1ccc(NC(=O)COC(=O)c2n[nH]c3ccccc23)cc1	none
COc1ccc2cc(CN(C(=O)Nc3ccccc3)C3CCCCC3)c(=O)[nH]c2c1	none
COc1ccc(C2C3=C(CC(c4ccc(C)cc4)CC3=O)Nc3ccccc3N2C(=O)c2ccccc2)cc1 (centres undefined)	none
CC(C)c1nc2sc3c(SCCc4ccccc4)ncnc3c2c2c1COC(C)(C)C2	none (no result: USP17 inh)
COc1ccc(-c2nnc(SCc3ccc(C#N)cc3)o2)cc1	USP30 block 46
c1ccc2c(c1)cnn1c(-c3ccncc3)nnc21	none
N#Cc1ccc(NC(=O)c2ccc(S(=O)(=O)N3CCCCC3)cc2)cc1	USP30 block 54
Cc1ccc(C)c(NC(=O)c2cc(=O)n(C)c3c2c(=O)n(C)c(=O)n3C)c1	none
CC(=O)Nc1ccc(S(=O)(=O)Nc2cc(-c3ccccc3)nn2C)cc1	none
c1ccc(-c2cc(NC3CC3)nc(-c3ccncc3)n2)cc1	none
CC(OC(=O)c1cccc(S(=O)(=O)N2CCCCC2)c1)C(=O)NC1CCCC1 (centres undefined)	none
CCOc1ccc(C2/C(=C(\O)c3ccccc3)C(=O)C(=O)N2c2nc3ccc(F)cc3s2)cc1 (centres undefined)	USP7 inh 72.0
Cn1nc(Cl)c(Cl)c1Oc1ccc(S(=O)(=O)Nc2ccc(Oc3ccc(C(F)(F)F)cn3)c(Cl)c2)cc1	USP10 inh 69
COc1ccc(NC(=O)CS(=O)(=O)c2[nH]c(-c3ccccc3)nc2-c2ccc(C)cc2)cc1	none
CC(=O)c1cccc(-n2c(=O)c3c4c(sc3n(CC(=O)c3ccc(F)cc3)c2=O)CN(C(C)=O)CC4)c1	none (no result: USP30 block, USP28 inh)
COc1ccccc1CNc1nnc(-c2nc(C3CC3)no2)c2ccccc12	USP30 block 34
CC(=O)c1ccc(N2CCN(C(=O)Cn3c(=O)[nH]c4ccccc4c3=O)CC2)cc1	USP17 inh 42.4 (no result: USP30 block, USP28 inh)
Cc1ccc(C)c(CN2CCC(CNC(=O)CCc3nnc4ccc(N5CCCCC5)nn34)CC2)c1	USP28 inh 33
COc1cc(NC(=O)Nc2ccc3nc4n(c(=O)c3c2)CCCC4)cc(OC)c1	none
CC(C)(C)c1ccc(C(=O)Nc2cc(=O)[nH]c3ncnn23)cc1	none
CCOc1ccc(NS(=O)(=O)c2ccc(NC(=O)COc3ccccc3C)cc2)cc1	USP30 block 43
COc1ccc(C(=O)N(c2ccc(F)cc2)c2nc3ccccc3s2)cc1OC	USP30 block 48
O=C1CN(C(=O)COc2cccc3ccccc23)c2ccccc2N1	USP8 inh 84, USP17 inh 41
Cn1c(=O)c(N2CCN(S(=O)(=O)c3ccc4c(c3)CCCC4)CC2)nc2ccncc21	none
Cc1cccc(OCC(=O)Nc2nc3c(s2)CCCC3)c1	USP28 inh 48.4
COC(=O)c1ccc2c(=O)n(CCCCCC(=O)NCc3cccc(Cl)c3)c(=O)[nH]c2c1	USP8 inh 65, USP17 inh 31, USP30 block 62, USP10 inh 39
COc1ccc2c(c1)CCc1c-2n[nH]c1C(=O)N1CCC(C)CC1	none
N#Cc1cc(C(=O)c2ccc(Cl)cc2)c[nH]1	USP17 inh 50.5
O=S(=O)(c1cc(F)cc(F)c1)N1CCc2nc3ccccc3n2CC1	none
COc1cc2[nH]c(=O)n(Cc3ccc(C(=O)N4CCN(C5CCCCC5)CC4)cc3)c(=O)c2cc1OC	USP30 block 33
